Screening data deposited in PubChem by National Center for Advancing Translational Sciences (NCATS).
Luc counter: blocks Kinase-Glo luciferase, a counter-screen artifact | Q27757 | Kinase-Glo luciferase, ATP luminescence, 8 min | Potency, µM (series often up to 38.3 µM), inactives show top-dose activity change, negative = inhibition, hits mostly inhibitors | actives 0.28% (n = 200,000) | AID 1379; active = well fitted inhibition curve with a large enough effect; inconclusive = small, poorly fitted or top-dose-only effect; note: potency is the fitted concentration of half-maximal effect; nearly all actives have a fitted effect of over 60% in size
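Kinase-Glo luciferase light output from ATP and luciferin was measured with 10 uM ATP, within the enzyme's linear range. Buffer: 50 mM imidazole pH 7.2, 50 mM KCl, 7 mM MgCl2, 0.01% Tween 20, 0.05% BSA; luminescence read after 8 min at ambient temperature.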
hERG WT inh: KCNH2 (human, wildtype) channel inhibition. Q12809. U2OS, BacMam KCNH2, thallium flux FluxOr; active compounds read low. activity change, % at 1.84 µM. actives 0.37% (n = 340,000). AID 720551;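 active = maximum activity change below -70%; inconclusive = maximum activity change between -70% and -50%; inactive = maximum activity change above -50%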
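U2OS cells transduced with wild-type KCNH2 virus are loaded with FluxOr dye for 45 min, and thallium flux is measured in kinetic reads before and after stimulation buffer. Rate constants are normalized to DMSO controls.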
KCNH2 3.1 block: inhibitors of human KCNH2 3.1 potassium channel isoform; actives 0.95% (n = 340,000); AID 720553; activity change, % (tested at about 1.8 µM); U2OS KCNH2 3.1, thallium flux FluxOr; active compounds read low;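 active = maximum activity change below -70%; inconclusive = maximum activity change from -70% to -50%; inactive = maximum activity change above -50%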;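 note: thallium influx rate constant from kinetic fluorescence after stimulation buffer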
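Measured as rate of thallium-driven FluxOr signal in transduced U2OS cells carrying the 3.1 channel, read kinetically for 2 min upon stimulation; values are rate constants scaled to DMSO control wells.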
* marks the source's active call; other numbers are inactive results; ? = inconclusive; . = no result given; [ ] = another dose, or the depositor's remark. The list is not random: actives were taken first. Their share in the collection is about 1.2%. % is set by controls: 0 for no effect and ±100 for the full control effect.

SMILES | Luc counter | hERG WT inh | KCNH2 3.1 block
O=C1CC(c2cccc(Cl)c2)CC(O)=C1C=NC1CCCC1 (configuration not stated) | -1% | -13 | -9
Cc1cccc(CC(=O)Nc2cccnc2)c1 | . | 3 | 15
Cc1ccc(CN2CC(C(=O)NCC(=O)Nc3c(C)cccc3C)CC2=O)cc1 (configuration not stated) | . | -2 | 3
COc1ccc(-n2c3c(c(=O)[nH]c2=O)C(NC(C)=O)(C(F)(F)F)C(=O)N3)cc1 (configuration not stated) | -1% | -9 | 2
COc1cc(OC)c(OC)cc1CNC(=O)c1cc(S(=O)(=O)N2CCOCC2)ccc1F | . | -1 | 22
CCN(CC(=O)NC(C)C)C(=O)C(CCSC)NC(=O)c1cccc(C)c1 (configuration not stated) | 0% | -155* | -201*
Cc1cccc(OCC(=O)NCC(C)(C)N2CCOCC2)c1 | . | 14 | -153*
CCc1ccc(CN(C)C(=O)CC2C(=O)NCCN2Cc2ccoc2)cc1 (configuration not stated) | 0% | 9 | -85*
NC(N)=N[C@H](CC(=O)O)c1ccccc1 | -6%[7.66 µM] | . | .
CC(C)C[C@H]1CN=C(Nc2ccccc2)N1CCCC1CCCCC1 | . | 9 | -41
CCOc1ccc(S(=O)(=O)N2CCCC(C(=O)Nc3cccc(C)c3)C2)cc1 (configuration not stated) | . | -10 | 2
Cc1ccc2oc3nc(C)c(C(=O)O)cc3c(=O)c2c1 | 4.5µM* | 22 | 1
COc1c(OC)c2occc2c2oc(=O)ccc12 | -3% | . | .
O=[N+]([O-])c1ccc(OCC(O)CN2CCN(c3ccccc3F)CC2)cc1 (configuration not stated) | 0% | -76* | -97*
Cc1ccc(N2CCN(CC(O)COc3cccc(C)c3)CC2)cc1 (configuration not stated) | . | 32 | -25
CCc1ccc(CN2CCC(Oc3cc(C(=O)NC4CC4)ccc3OC)CC2)cc1 | . | -108* | -97*
COc1ccc(NC(=O)NCCCN2CCCC2=O)cc1 | 3% | -2 | 36
CCOC(=O)Cc1csc(N/C(=N/S(=O)(=O)c2cc(Br)ccc2OCC)c2ccccc2)n1 | 2% | -261* | -170*
CCCNC(=O)c1ccc(N2CCC3(CC2)CC(c2ccccc2)=NO3)c(NC(=O)c2cccc(OC)c2)c1 | . | -92* | -97*
COC(=O)c1cc(Cl)c(NC(=O)/C=C/c2ccc(Cl)cc2)cc1OC | 3% | -27 | -80*
C[C@@H]1CN([C@@H](C)CO)C(=O)c2cccc(NC(=O)Nc3ccccc3)c2O[C@H]1CN(C)C(=O)Nc1cccc2ccccc12 | . | -19 | 19
CC1CCCN(C(=O)CCS(=O)(=O)c2cc3c(cc2Cl)NC(=O)CO3)C1 (configuration not stated) | . | 3 | 4
CCCC(=O)Nc1ccc(Nc2ccccc2)cc1 | -1% | -71* | -5
COc1ccc(C(CNC(=O)c2cccc(S(=O)(=O)N(C)c3ccccc3)c2)N2CCCC2)cc1 (configuration not stated) | . | 13 | -18
Cc1ccc(NS(=O)(=O)c2cc(-c3n[nH]c(=O)c4ccccc34)ccc2C)cc1 | -1% | 7 | 3
SMILES | Luc counter | hERG WT inh | KCNH2 3.1 block
OCC1(CCOc2ccccc2)CCN(Cc2ccc(OC(F)F)cc2)CC1 | . | -131* | -111*
O=C1NC[C@H](Cc2ccccc2)N(CC2CCN(CC3CCCC3)CC2)C1=O | . | 20 | -6
COC(=O)C(Cc1ccccc1)NC(=O)CNC(=O)c1ccc(Br)cc1 (configuration not stated) | . | -19 | 10
COc1ccc(Cl)cc1S(=O)(=O)n1c([N+](=O)[O-])cnc1C | . | 4 | 6
O=C(/C=C/c1cccc([N+](=O)[O-])c1)N1CCN(C(=O)c2ccco2)CC1 | 1% | 4 | 1
COc1cc(S(=O)(=O)NCCCn2ccnc2)ccc1Cl | . | 8 | 7
CCOc1ccc(CN2CCC(n3nccc3NC(=O)c3ccccc3OC)CC2)cc1 | . | -154* | -12
CC(NC(=O)CCc1nnc(-c2ccc(-c3ccccc3)cc2)o1)c1nccs1 (configuration not stated) | -3% | 16 | -1
COc1ccc(C(=O)NC2CC2)cc1OC1CCN(Cc2ccc(Cl)cc2)CC1 | . | -128* | .
c1ccc(Oc2nc(N3CCOCC3)nc(N3CCOCC3)n2)cc1 | 16% | 6 | -5
CC(C)(O)CC[C@@H](O)[C@](C)(O)[C@H]1CC[C@@]2(O)C3=CC(=O)[C@@H]4C[C@@H](O)[C@@H](O)C[C@]4(C)[C@H]3CC[C@]12C | . | 1 | -3
CCOc1ccc(N(CC(=O)NCCSc2ccccn2)S(=O)(=O)c2ccc(Cl)cc2)cc1 | . | 6 | -1
c1ccc(-c2ccc(-c3ccc(C4=NCCN4)cc3)o2)cc1 | 0%[7.66 µM] | . | .
COc1cc2c(cc1OC)C(C)N(CCc1ccc(Cl)cc1)CC2 (configuration not stated) | . | -12 | -84*
CC(Oc1ccc(Br)cc1)C(=O)NNC(=O)CCN1CCN(c2ccccc2)CC1 (configuration not stated) | . | 13 | -4
COc1ccc(/C=N/NC(=O)c2ccc(C)cc2)cc1CN1CCN(c2ccc(F)cc2)CC1 | 0% | -72* | -108*
CC1(C)CC(=O)C=C(NCc2ccc(C(=O)O)cc2)C1 | . | 5 | -8
Cc1ccc(C(=O)NCC(=O)NC2CCCCCC2)cc1 | . | 13 | -5
COc1ccccc1C(=O)Nc1ccnn1C1CCN(C/C=C/c2ccc(F)cc2)CC1 | . | -123* | -104*
Cc1oc(-c2cccc(Cl)c2)nc1CN1CCC(C(=O)NCc2ccco2)CC1 | -7% | -1 | -14
Cc1cc(=O)oc2cc(OCc3ccc(C(=O)OCC(=O)Nc4ccc(N(C)C)cc4)cc3)ccc12 | -1% | -1 | 25
Cc1cc(C)cc(NC(=O)CNC(c2ccccc2)c2ccccc2)c1 | . | -70* | -7
Cc1ccc(SC[C@H](C)CN2CC[C@H](C)CCC2=O)cc1 | . | -15 | -6
COc1ccc(-c2noc(CCC(=O)NCCCN3CCN(c4ccc(F)cc4)CC3)n2)cc1 | -5% | 40 | 3
Cc1ccnn1-c1ccc(C(=O)NCc2ccccc2CN2CCOCC2)cc1 | . | -10 | 11
SMILES | Luc counter | hERG WT inh | KCNH2 3.1 block
CC(C)[C@@H](CC(=O)N[C@@H]1CCCC[C@H]1C(=O)N[C@H](CC(=O)N[C@@H](CCC(=O)O)CC(=O)O)Cc1c[nH]c2ccccc12)NC(=O)C[C@H](Cc1c[nH]c2ccccc12)NC(=O)[C@@H]1CNCC[C@H]1N | 0% | . | .
Cc1nc(-c2nc(-c3c(C(=O)NNC(=O)Nc4ccccc4)noc3C)cs2)cs1 | . | -77* | -94*
OCC1(CCc2ccccc2)CCCN(C/C=C/c2ccccc2)C1 (configuration not stated) | . | -12 | ?
COc1ccc(CCNC(=O)c2c(Cl)ccc(Cl)c2OC)cc1OC | . | -1 | -96*
Cc1c(C=O)c2ccccc2n1CC(=O)NCc1ccc2c(c1)OCO2 | -4% | -3 | -390*
C(=C\c1ccccn1)/c1ccncc1 | . | -14 | -1
CCOC(=O)N1CCN(CC(O)COc2ccc(-c3ccccc3)cc2)CC1 (configuration not stated) | . | 8 | -26
COC(=O)[C@@]1(C)[C@H]2C(=O)N(Cc3ccccc3)C(=O)[C@H]2[C@H]2CN=C(SCC(=O)c3ccccc3)N21 | . | -3 | -80*
COc1ccc(NC(=O)CNC(c2ccccc2)c2ccccc2)cc1Cl | . | -7 | 8
COc1cccc(NC(=O)COC(=O)c2c(NC(C)=O)sc(C)c2C)c1 | . | -73* | 1
